Test systems include MOLT-4 leukemia; SR leukemia; RPMI-8226 leukemia; OVCAR-8 ovarian; OVCAR-5 ovarian; OVCAR-4 ovarian; SK-OV-3 ovarian; IGROV1 ovarian; OVCAR-3 ovarian; HS 578T breast; NCI/ADR-RES ovarian; BT-549 breast; MDA-MB-435 melanoma; SW-620 colon; MCF7 breast; HCT-116 colon; HCC-2998 colon; T-47D breast; KM12 colon.
Common to all, as to test: NCI-60 one-dose screen, 48 h (100 = growth as untreated, 0 = no growth, -100 = all killed)
What all share (conditions): 10 µM unless noted

About 83,000 compounds went through this panel and 20% of them were active in at least one assay; those are over-represented in the sample as a whole.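 The endpoint reported here, percent growth, reads 100 for growth as untreated, 0 for no net growth and -100 for all cells dead.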 Unmarked numbers belong to inactive results. Active and inactive are the calls of the source. Rule for the calls: active = growth percent below 10; inactive = the rest.

In PubChem BioAssay (NCI) one finds growth data, which are given here for eight compounds.

As to `O=[N+]([O-])c1ccc([Se]C2CCCCC2Cl)c([N+](=O)[O-])c1` (stereo not drawn), the growth is 73.2% with MOLT-4 leukemia; 78.7% with SR leukemia; 82.8% with RPMI-8226 leukemia; 59.7% in the experiment with OVCAR-8 ovarian; 101% in the experiment on OVCAR-5 ovarian; 78.8% in the experiment with OVCAR-4 ovarian. Also, the growth is 106% in the experiment on SK-OV-3 ovarian; 70.8% in the experiment with IGROV1 ovarian; 88.2% with OVCAR-3 ovarian; 22.2% in the experiment on HS 578T breast; 79% in the experiment with NCI/ADR-RES ovarian; 60.8% in the experiment with BT-549 breast. Also, the growth in the experiment with MDA-MB-435 melanoma is 55.3%; with SW-620 colon, 106%; in the experiment with MCF7 breast, 91.4%; in the experiment with HCT-116 colon it was 46.6%; with HCC-2998 colon, 98.8%.
In the case of `CCc1ccccc1[C@@H]1C[C@]2(C)CCO[C@@H]2OO1`, the growth was 105% in the experiment with MOLT-4 leukemia; 102% in the experiment on SR leukemia; 100% in the experiment on RPMI-8226 leukemia; 96% in the experiment with OVCAR-8 ovarian; 109% with OVCAR-5 ovarian; 96.3% in the experiment with OVCAR-4 ovarian. The growth is 107% in the experiment on SK-OV-3 ovarian; 108% with IGROV1 ovarian; 113% with OVCAR-3 ovarian; 101% in the experiment on HS 578T breast; 105% with NCI/ADR-RES ovarian; 101% in the experiment with T-47D breast. The growth was 111% in the experiment with BT-549 breast; 102% with SW-620 colon; 95.7% in the experiment on MCF7 breast; 96.3% in the experiment with HCT-116 colon; 93.7% with HCC-2998 colon; 101% in the experiment on KM12 colon.
On to `O=C(O)CNC(=O)C(Cl)(Cl)Cl`, for which the growth is 91.7% with MOLT-4 leukemia; 89.8% with SR leukemia; 92.3% in the experiment on RPMI-8226 leukemia; 90.3% in the experiment on OVCAR-8 ovarian; 97.1% in the experiment with OVCAR-5 ovarian; 99.5% in the experiment with OVCAR-4 ovarian. Also, the growth in the experiment on SK-OV-3 ovarian was 108%; in the experiment with IGROV1 ovarian, 100%; with OVCAR-3 ovarian, 108%; with NCI/ADR-RES ovarian, 108%; with T-47D breast, 94.5%; in the experiment with BT-549 breast, 103%. Further, the growth was 97.8% in the experiment with MDA-MB-435 melanoma; 94.8% with SW-620 colon; 91.1% with MCF7 breast; 107% in the experiment on HCT-116 colon; 104% in the experiment on HCC-2998 colon; 101% with KM12 colon.
In the case of `O=C(N/N=C\c1ccc(N(CCCl)CCCl)cc1Cl)c1cccnc1`, the growth with MOLT-4 leukemia was 87.5%; with SR leukemia it was 99.5%; in the experiment with RPMI-8226 leukemia, 82.4%; in the experiment on OVCAR-8 ovarian, 96%; in the experiment on OVCAR-5 ovarian, -3.04% (active); in the experiment on OVCAR-4 ovarian, 53.7%. The growth is 95.3% with SK-OV-3 ovarian; 37% with IGROV1 ovarian; 57.6% with OVCAR-3 ovarian; 119% with HS 578T breast; 86.4% with NCI/ADR-RES ovarian; 90.7% in the experiment with BT-549 breast. The growth in the experiment on MDA-MB-435 melanoma is 104%; in the experiment with SW-620 colon, 79.2%; in the experiment with MCF7 breast, 34.4%; with HCT-116 colon, 43%; with HCC-2998 colon, 76.8%; in the experiment with KM12 colon, 102%.
In the case of `Nc1ccc(Cl)cc1`, the growth with MOLT-4 leukemia was 94.3%; in the experiment on SR leukemia, 102%; with RPMI-8226 leukemia, 98.9%; in the experiment with OVCAR-8 ovarian, 97.4%; in the experiment with OVCAR-5 ovarian it was 100%; with OVCAR-4 ovarian it was 106%. The growth with SK-OV-3 ovarian is 92%; in the experiment on IGROV1 ovarian, 105%; with OVCAR-3 ovarian, 112%; in the experiment on HS 578T breast it was 98.9%; in the experiment with NCI/ADR-RES ovarian, 99.5%; in the experiment with T-47D breast, 94.6%. Moreover, the growth in the experiment with MDA-MB-435 melanoma was 105%; with SW-620 colon, 103%; with MCF7 breast, 98.2%; with HCT-116 colon, 95.9%; with HCC-2998 colon, 106%; in the experiment with KM12 colon, 102%.
Consider `COC(=O)[C@@H](C)C[C@H](Cc1ccccc1)NC(=O)c1csc([C@@H](C[C@H](C(C)C)N(C)C(=O)[C@@H](NC(=O)[C@H]2CCCCN2C)C2CC2)OC(C)=O)n1`, for which the growth was 15.3% in the experiment with MOLT-4 leukemia; 2.03% (active) with SR leukemia; 34.9% in the experiment with RPMI-8226 leukemia; 22.2% in the experiment on OVCAR-8 ovarian; 73% in the experiment on OVCAR-5 ovarian; 57.4% in the experiment with OVCAR-4 ovarian. Besides, the growth in the experiment on SK-OV-3 ovarian is 21.9%; in the experiment on IGROV1 ovarian, 30.8%; with OVCAR-3 ovarian, -4.55% (active); in the experiment on HS 578T breast it was 35.7%; in the experiment on NCI/ADR-RES ovarian it was 8.28% (active); with T-47D breast it was 73%. Besides, the growth with BT-549 breast was -30.6% (active); in the experiment with SW-620 colon, 48.4%; in the experiment on MCF7 breast, 16.3%; in the experiment with HCT-116 colon, 7.53% (active); in the experiment on HCC-2998 colon it was 15.9%; with KM12 colon, 5.07% (active).
In the case of `NC1CC2CCCCC2CC1(O)c1ccccc1` (stereo not drawn), the growth in the experiment on MOLT-4 leukemia is 85.7%; in the experiment with SR leukemia, 90.7%; in the experiment on RPMI-8226 leukemia, 93.6%; in the experiment on OVCAR-8 ovarian, 98.6%; with OVCAR-5 ovarian, 95.4%; with OVCAR-4 ovarian, 102%. Besides, the growth was 107% with SK-OV-3 ovarian; 102% in the experiment on IGROV1 ovarian; 109% with OVCAR-3 ovarian; 102% with HS 578T breast; 99.5% with T-47D breast; 102% with BT-549 breast. Besides, the growth is 105% in the experiment with MDA-MB-435 melanoma; 101% with SW-620 colon; 96.1% in the experiment on MCF7 breast; 93.7% in the experiment with HCT-116 colon; 109% with HCC-2998 colon; 99.7% in the experiment on KM12 colon.
On to `CCC1(C)CC(CCNCc2ccccc2O)(c2ccc(C)cc2)CCO1` (stereo not drawn), for which the growth with MOLT-4 leukemia is 101%; in the experiment with SR leukemia, 96%; in the experiment with RPMI-8226 leukemia, 98.2%; in the experiment on OVCAR-8 ovarian it was 103%; in the experiment on OVCAR-5 ovarian, 100%; in the experiment with OVCAR-4 ovarian, 100%. Further, the growth is 112% in the experiment on SK-OV-3 ovarian; 95.6% with IGROV1 ovarian; 105% in the experiment with OVCAR-3 ovarian; 104% in the experiment with HS 578T breast; 103% in the experiment with T-47D breast; 101% in the experiment on BT-549 breast. In addition, the growth is 100% in the experiment with MDA-MB-435 melanoma; 103% with SW-620 colon; 97.3% in the experiment on MCF7 breast; 109% in the experiment with HCT-116 colon; 117% in the experiment on HCC-2998 colon; 107% with KM12 colon.
